Test results: PubChem BioAssay AID1159580 (chemical genetic matrix, 2015)
Out of some 5,500 compounds screened, about 2,000 (36%) were called active. Another 18% or so got no clear call; they are omitted. This is one part of the list. Values without a mark were called inactive. No stated cut-off is given here; in the data, active means normalized growth mostly below about 0.91 (no sharp cut-off); inconclusive means no clear call, values can overlap the other calls; inactive means mostly above about 0.92.

Test: chemical genetic growth profiling, strain panel (AID 1159580);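 further: tested at 20 µM; growth read once vehicle control cultures reached saturation at 30 °C; 1 = growth at the plate median or of vehicle wells; lower values mean less growth of the strain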
Settings: growth OD

## O=C(O[C@@H]1Cc2c(O)cc(O)cc2O[C@@H]1c1cc(O)c(=O)c2c(O)c(O)cc([C@H]3Oc4cc(O)cc(O)c4C[C@H]3OC(=O)c3cc(O)c(O)c(O)c3)c2c1)c1cc(O)c(O)c(O)c1
S. cerevisiae deletion strains, locus YJR075W, strain HOC1, hits give low values
  normalized growth: 0.753 (active)
S. cerevisiae deletion strains, locus YKL009W, strain mrt4, hits give low values
  normalized growth: 1.06
S. cerevisiae deletion strains, locus YKL068W, hits give low values
  normalized growth: 1.04
S. cerevisiae deletion strains, locus YKL085W, strain MDH1 (second series), hits give low values
  normalized growth: 1.05
S. cerevisiae deletion strains, locus YKL085W, strain MDH1, hits give low values
  normalized growth: 1.05
S. cerevisiae deletion strains, locus YKL160W, strain elf1, hits give low values
  normalized growth: 0.71 (active)
S. cerevisiae deletion strains, locus YKL190W, strain CNB1, hits give low values
  normalized growth: 0.637 (active)
S. cerevisiae deletion strains, locus YKR001C, strain vps1, hits give low values
  normalized growth: 0.979
S. cerevisiae deletion strains, locus YKR026C, strain gcn3, hits give low values
  normalized growth: 0.971
S. cerevisiae deletion strains, locus YKR091W, strain srl3, hits give low values
  normalized growth: 0.927 (active)
S. cerevisiae deletion strains, locus YLL001W, strain dnm1, hits give low values
  normalized growth: 0.614 (active)
S. cerevisiae deletion strains, locus YLL026W, hits give low values
  normalized growth: 0.553 (active)
S. cerevisiae deletion strains, locus YLL041C, strain sdh2, hits give low values
  normalized growth: 0.661 (active)
S. cerevisiae deletion strains, locus YLR027C, strain aat2, hits give low values
  normalized growth: 0.407 (active)
S. cerevisiae deletion strains, locus YLR039C, strain RIC1, hits give low values
  normalized growth: 0.598 (active)
S. cerevisiae deletion strains, locus YLR058C, strain SHM2, hits give low values
  normalized growth: 0.525 (active)
S. cerevisiae deletion strains, locus YLR102C, strain apc9, hits give low values
  normalized growth: 1.04
S. cerevisiae deletion strains, locus YLR113W, strain HOG1, hits give low values
  normalized growth: 1.12
S. cerevisiae deletion strains, locus YLR221C, strain rsa3, hits give low values
  normalized growth: 0.573 (active)
S. cerevisiae deletion strains, locus YLR258W, strain gsy2, hits give low values
  normalized growth: 0.523 (active)
S. cerevisiae deletion strains, locus YLR262C, strain YPT6 (second series), hits give low values
  normalized growth: 0.539 (active)
S. cerevisiae deletion strains, locus YLR262C, strain YPT6, hits give low values
  normalized growth: 0.69
S. cerevisiae deletion strains, locus YLR268W, strain sec22, hits give low values
  normalized growth: 0.81 (active)
S. cerevisiae deletion strains, locus YLR320W, strain mms22, hits give low values
  normalized growth: 0.619 (active)
S. cerevisiae deletion strains, locus YLR330W, strain CHS5, hits give low values
  normalized growth: 0.898 (active)
S. cerevisiae deletion strains, locus YLR342W, strain FKS1 (second series), hits give low values
  normalized growth: 0.449 (active)
S. cerevisiae deletion strains, locus YLR342W, strain FKS1, hits give low values
  normalized growth: 0.447 (active)
S. cerevisiae deletion strains, locus YLR357W, strain rsc2, hits give low values
  normalized growth: 0.602 (active)
S. cerevisiae deletion strains, locus YLR370C, strain arc18, hits give low values
  normalized growth: 0.499 (active)
S. cerevisiae deletion strains, locus YLR371W, strain rom2, hits give low values
  normalized growth: 0.849 (active)
S. cerevisiae deletion strains, locus YLR384C, strain iki3, hits give low values
  normalized growth: 0.713 (active)
S. cerevisiae deletion strains, locus YLR418C, strain cdc73, hits give low values
  normalized growth: 0.583 (active)
S. cerevisiae deletion strains, locus YML016C, strain PPZ1, hits give low values
  normalized growth: 0.482 (active)
S. cerevisiae deletion strains, locus YML032C, strain rad52, hits give low values
  normalized growth: 1.05
S. cerevisiae deletion strains, locus YML120C, strain ndi1, hits give low values
  normalized growth: 0.634 (active)
S. cerevisiae deletion strains, locus YML124C, strain tub3, hits give low values
  normalized growth: 1.02
S. cerevisiae deletion strains, locus YMR058W, strain fet3, hits give low values
  normalized growth: 0.101 (active)
S. cerevisiae deletion strains, locus YMR078C, strain ctf18, hits give low values
  normalized growth: 1.02
S. cerevisiae deletion strains, locus YMR125W, strain sto1, hits give low values
  normalized growth: 1.04
S. cerevisiae deletion strains, locus YMR129W, hits give low values
  normalized growth: 0.604 (active)
S. cerevisiae deletion strains, locus YMR205C, strain PFK2, hits give low values
  normalized growth: 0.353 (active)
S. cerevisiae deletion strains, locus YMR223W, strain ubp8, hits give low values
  normalized growth: 0.979
S. cerevisiae deletion strains, locus YMR231W, strain pep5, hits give low values
  normalized growth: 0.158 (active)
S. cerevisiae deletion strains, locus YMR263W, strain SAP30, hits give low values
  normalized growth: 0.723 (active)
S. cerevisiae deletion strains, locus YMR307W, strain GAS1, hits give low values
  normalized growth: 0.481 (active)
S. cerevisiae deletion strains, locus YNL067W, strain RPL9B, hits give low values
  normalized growth: 0.699 (active)
S. cerevisiae deletion strains, locus YNL071W, strain lat1, hits give low values
  normalized growth: 0.607 (active)
S. cerevisiae deletion strains, locus YNL128W, strain TEP1, hits give low values
  normalized growth: 0.351 (active)
S. cerevisiae deletion strains, locus YNL153C, strain GIM3, hits give low values
  normalized growth: 0.741 (active)
S. cerevisiae deletion strains, locus YNL183C, strain NPR1, hits give low values
  normalized growth: 0.983
S. cerevisiae deletion strains, locus YNL209W, strain ssb2, hits give low values
  normalized growth: 0.149 (active)
S. cerevisiae deletion strains, locus YNL233W, strain BNI4, hits give low values
  normalized growth: 0.768 (active)
S. cerevisiae deletion strains, locus YNL248C, strain rpa49, hits give low values
  normalized growth: 0.863 (active)
S. cerevisiae deletion strains, locus YNL250W, strain rad50, hits give low values
  normalized growth: 1.02
S. cerevisiae deletion strains, locus YNL271C, strain bni1, hits give low values
  normalized growth: 1.03
S. cerevisiae deletion strains, locus YNL298W, strain CLA4, hits give low values
  normalized growth: 1.03
S. cerevisiae deletion strains, locus YNL307C, strain MCK1, hits give low values
  normalized growth: 1.04
S. cerevisiae deletion strains, locus YNL322C, strain KRE1 (second series), hits give low values
  normalized growth: 0.857 (active)
S. cerevisiae deletion strains, locus YNL322C, strain KRE1, hits give low values
  normalized growth: 0.569 (active)
S. cerevisiae deletion strains, locus YNR049C, strain mso1, hits give low values
  normalized growth: 0.913 (active)
S. cerevisiae deletion strains, locus YNR052C, strain pop2, hits give low values
  normalized growth: 0.975
S. cerevisiae deletion strains, locus YOL006C, strain TOP1, hits give low values
  normalized growth: 0.216 (active)
S. cerevisiae deletion strains, locus YOL012C, strain htz1
  normalized growth: 0.378
S. cerevisiae deletion strains, locus YOL147C, strain pex11, hits give low values
  normalized growth: 1.01
S. cerevisiae deletion strains, locus YOR001W, strain rrp6, hits give low values
  normalized growth: 0.57 (active)
S. cerevisiae deletion strains, locus YOR061W, strain CKA2, hits give low values
  normalized growth: 0.848 (active)
S. cerevisiae deletion strains, locus YOR069W, strain VPS5, hits give low values
  normalized growth: 0.891 (active)
S. cerevisiae deletion strains, locus YOR070C, strain gyp1, hits give low values
  normalized growth: 0.495 (active)
S. cerevisiae deletion strains, locus YOR080W, strain dia2, hits give low values
  normalized growth: 0.286 (active)
S. cerevisiae deletion strains, locus YOR083W, strain WHI5, hits give low values
  normalized growth: 0.543 (active)
S. cerevisiae deletion strains, locus YOR106W, strain vam3, hits give low values
  normalized growth: 0.119 (active)
S. cerevisiae deletion strains, locus YOR136W, strain idh2, hits give low values
  normalized growth: 0.99
S. cerevisiae deletion strains, locus YOR144C, strain elg1, hits give low values
  normalized growth: 1.01
S. cerevisiae deletion strains, locus YOR184W, strain ser1, hits give low values
  normalized growth: 0.857 (active)
S. cerevisiae deletion strains, locus YOR231W, strain MKK1, hits give low values
  normalized growth: 1.04
S. cerevisiae deletion strains, locus YOR265W, strain rbl2, hits give low values
  normalized growth: 0.658 (active)
S. cerevisiae deletion strains, locus YOR270C, strain vph1, hits give low values
  normalized growth: 0.223 (active)
S. cerevisiae deletion strains, locus YOR290C, strain snf2, hits give low values
  normalized growth: 0.496 (active)
S. cerevisiae deletion strains, locus YOR316C, strain cot1, hits give low values
  normalized growth: 1.04
S. cerevisiae deletion strains, locus YPL051W, strain arl3, hits give low values
  normalized growth: 0.263 (active)
S. cerevisiae deletion strains, locus YPL055C, strain LGE1, hits give low values
  normalized growth: 0.473 (active)
S. cerevisiae deletion strains, locus YPL078C, strain atp4, hits give low values
  normalized growth: 0.705 (active)
S. cerevisiae deletion strains, locus YPL106C, strain sse1, hits give low values
  normalized growth: 0.593 (active)
S. cerevisiae deletion strains, locus YPL240C, strain hsp82, hits give low values
  normalized growth: 0.679 (active)
S. cerevisiae deletion strains, locus YPL241C, strain CIN2, hits give low values
  normalized growth: 0.922 (active)
S. cerevisiae deletion strains, locus YPL256C, strain CLN2, hits give low values
  normalized growth: 1.15
S. cerevisiae deletion strains, locus YPR119W, strain clb2, hits give low values
  normalized growth: 1.03
S. cerevisiae deletion strains, locus YPR141C, strain kar3, hits give low values
  normalized growth: 1.03
S. cerevisiae deletion strains, locus YPR163C, strain tif3, hits give low values
  normalized growth: 1.02
S. cerevisiae deletion strains, locus YPR167C, strain met16, hits give low values
  normalized growth: 1.02
S. cerevisiae deletion strains, strain wtn01, hits give low values
  normalized growth: 0.808 (active)
S. cerevisiae strains, strain wild type, hits give low values
  normalized growth: 0.491 (active)
